Here are results for 25 compounds from PubChem BioAssay AID2685 (National Center for Advancing Translational Sciences (NCATS), 2010).

Molecules are shown by their SMILES. In all, about 320,000 compounds went through this assay and about 2,100 (0.66%) were called active. Roughly 53% stayed inconclusive and do not appear here. This is one part of a sample in which actives are shown more often than they occur. The call rests on the fitted dose curve; in most records, active means well fitted inhibition curve with a large enough effect in the signal ratio, with a control signal flat (not every such curve was filed as active); inconclusive means small, poorly fitted or top-dose-only effect, or effect the other way, or a change in a side signal; inactive means flat fitted curve, though single readings scatter; the % refers to the signal ratio.
Potency means the concentration at half of the fitted maximal effect.

The assay is described as follows: qHTS Assay for Lipid Storage Modulators in Drosophila S3 Cells.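 On cell number change: cells counted by Cell Tracker Red CMTPX staining in the red channel.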 On lipid storage change, negative = inhibition: on the % scale 0 is the no-effect control and ±100 the full control effect. The note with it: BODIPY lipid droplet fluorescence, 18-24 h, cells fed with added oleic acid; cell number change: measured here: cell count max response; series mostly up to 46.1 µM; lipid storage change, negative = inhibition: at the top concentration. The procedure, abridged:
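Drosophila S3 cells loaded with oleic acid (400 uM, as added) and compounds at several concentrations; lipid droplets imaged by 488-nm laser-scanning cytometry, 500–530 nm intensity and object ratio to cell channel. Percent activity normalized to 20 uM Triacsin C.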
A general note: qHTS replaces the single test concentration by a dilution series.
For the compound `COc1ccc2nc(NC(=O)c3ccco3)sc2c1`, the “lipid storage change, negative = inhibition” value was -16.9% (inactive) and the cell number change came to 9.21%.
Regarding `CC(C(=O)Nc1ccccc1)N1CCN(C(=O)c2ccco2)CC1` (stereo not given), the “lipid storage change, negative = inhibition” value was 19% (inactive) and the cell number change amounted to 13.4%.
Taken in the same sequence, the figures for `CCCCNC(=O)/C(C#N)=C/c1ccc(C(=O)OC)cc1` were -11.1% (inactive) and -26.3%.
Taken in the same sequence, the figures for `CCCCNC(=O)C1CCN(S(=O)(=O)c2c(C)noc2/C=C\c2ccc(OC)cc2)CC1` were -15.3% [at 9.22 µM] (inactive) and 0.864%.
On the same counts, the results for `Cc1nc2c(n1O)CCC/C2=N\O` are 7.07% (inactive) and -1.11%.
For `Cc1cccc(C)c1NS(=O)(=O)c1ccc(-c2ccc(=O)[nH]n2)o1`, the Potency is 16.4 µM (active) and the cell number change was -21.6%.
In the case of `CSc1cccc(NC(=O)CCCn2c(=O)c3cccn3c3cccnc32)c1`, the Potency is 18.4 µM (active) and the cell number change is -18.8%.
In the case of `CCN1C(=O)[C@@H]2[C@@H](c3ccc(-c4ccc(F)cc4)cc3)N3CCC[C@@]3(C(=O)OC)[C@@H]2C1=O`, the “lipid storage change, negative = inhibition” value was 6.74% (inactive) and the cell number change was -18.3%.
For the compound `Cc1[nH]n(-c2ccccc2)c(=O)c1N=Nc1ccc2c(c1)OCO2`, the “lipid storage change, negative = inhibition” value was -19.5% (inactive) and the cell number change was -5.87%.
Turning to `Cc1nnc(NC(=O)CSc2nc3ccccc3o2)s1`, the “lipid storage change, negative = inhibition” value was -5.01% (inactive) and the cell number change was determined as -14%.
With `COc1cc(S(=O)(=O)NCc2ccncc2)c(OC)cc1Br`, the Potency is 23.1 µM (active) and the cell number change was 3.68%.
For the compound `CC(C)C(=O)Nc1cc(=O)[nH]c2ncnn12`, the Potency was 5.8 µM (active) and the cell number change was -10.1%.
For `N#Cc1ccccc1S(=O)(=O)N1CCN(C(=O)CN2CCCSc3ccccc32)CC1`, the Potency was 2.06 µM (active) and the cell number change was -12.9%.
As for `CC(C)Oc1ccc(/C=C/C(=O)NCC2COc3ccccc3O2)cc1` (stereo not given), the “lipid storage change, negative = inhibition” value was -7.62% (inactive) and the cell number change was determined as -3.08%.
On the same counts, the results for `CCOc1ccc(N2C(=O)C3ON(c4ccccc4)C(c4ccco4)C3C2=O)cc1` (stereo not given) are -14.5% (inactive) and -16.3%.
As for `O=C(c1ccc([N+](=O)[O-])cc1)N1CCN(Cc2ccccc2)CC1`, the outcome was inactive and the cell number change was found to be 11.4%.
For `C=C(C)C1CC=C(C)/C(=N\NC(=O)CCC(=O)Nc2ccc(C)c(C)c2)C1` (stereo not given), the compound was called inactive and the cell number change amounted to 1.45%.
Turning to `Cc1c(OCC(=O)NCC(O)c2ccccc2)ccc2c3c(c(=O)oc12)CCCC3` (stereo not given), the compound was called inactive and the cell number change is -19.4%.
Consider `Nc1cc([N+](=O)[O-])ccc1Nc1ccc(O)cc1`, for which the “lipid storage change, negative = inhibition” value is -0.588% (inactive) and the cell number change is -13.9%.
Taken in the same sequence, the figures for `CN(Cc1c(C(=O)N/N=C/c2c(F)cccc2Cl)nnn1-c1nonc1N)c1ccccc1` were -3.49% (inactive) and 8.36%.
Take `CCOc1cc(C(c2c(C)[nH][nH]c2=O)c2c(C)[nH][nH]c2=O)ccc1OS(=O)(=O)c1ccc(C)cc1`: the compound was called inactive and the cell number change was determined as 16%.
Taken in the same sequence, the figures for `CC(C)c1ccc(OCCCN2CCCC2)cc1` were “inactive” and 0.741%.
As for `COc1cc(C(=O)NC(C)c2ccc(S(N)(=O)=O)cc2)ccc1OCC(=O)N1CCOCC1` (stereo not given), the outcome was inactive and the cell number change is 9.66%.
In the case of `COCCCn1c(C(=O)N2CCOCC2)cc2c(=O)n3ccccc3nc21`, the “lipid storage change, negative = inhibition” value was -8.57% (inactive) and the cell number change is 17.7%.
On the same counts, the results for `Cc1ccc(CCNC(=O)CCNS(=O)(=O)c2ccc3c(c2)oc(=O)n3C)cc1` are 9.42% (inactive) and 0.906%.
